Screening data: PubChem, National Center for Advancing Translational Sciences (NCATS)
SMN2 splice enh: enhancers of SMN2 splice variant expression; Potency, µM (titrated, usually from 46.1 µM), inactives show top-dose activity change, positive = activation, hits mostly activators; HEK293 SMN2-luciferase splicing reporter, luminescence, 30-36 h; actives 2.8% (n = 210,000); AID 1458; also: % of control where 0% means no effect; nearly all actives have a fitted effect of over 55% in size
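qHTS luciferase splicing reporter: luminescence rises when SMN2 exon 7 is included in transfected HEK293 cells. Compound exposure lasted 30-36 h at 37C, with 4.5 mM final sodium butyrate as control, followed by a ONE-Glo read.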
NPC1 promoter act: NPC1 promoter activation | actives 2.4% (n = 320,000) | AID 485313 | Huh7 NPC1 promoter luciferase reporter, 24 h | Potency, µM (doses to about 9.22 µM), inactives show at the highest dose activation, actives largely listed as activators; also: % of control where 0% means no effect; nearly all actives have a fitted effect of over 60% in size
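In 1536-well qHTS, Huh7 cells harboring an NPC1 promoter–luciferase construct received compound for 24 h; activation was quantified by luminescence following luciferase reagent addition.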
FLuc modulator: firefly luciferase modulation, counter-screen for miR-21 project. purified FLuc, Km substrates, luminescence inhibition. actives 6.9% (n = 360,000). Potency, µM (series often up to 57.5 µM), for the others: at the highest dose activity change, negative = inhibition, hits mostly inhibitors;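 also: plate controls were vehicle for no effect and reference inhibitor for full effect; nearly all actives have a fitted effect of over 55% in size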
Target sequence (P08659 whole entry, looked up): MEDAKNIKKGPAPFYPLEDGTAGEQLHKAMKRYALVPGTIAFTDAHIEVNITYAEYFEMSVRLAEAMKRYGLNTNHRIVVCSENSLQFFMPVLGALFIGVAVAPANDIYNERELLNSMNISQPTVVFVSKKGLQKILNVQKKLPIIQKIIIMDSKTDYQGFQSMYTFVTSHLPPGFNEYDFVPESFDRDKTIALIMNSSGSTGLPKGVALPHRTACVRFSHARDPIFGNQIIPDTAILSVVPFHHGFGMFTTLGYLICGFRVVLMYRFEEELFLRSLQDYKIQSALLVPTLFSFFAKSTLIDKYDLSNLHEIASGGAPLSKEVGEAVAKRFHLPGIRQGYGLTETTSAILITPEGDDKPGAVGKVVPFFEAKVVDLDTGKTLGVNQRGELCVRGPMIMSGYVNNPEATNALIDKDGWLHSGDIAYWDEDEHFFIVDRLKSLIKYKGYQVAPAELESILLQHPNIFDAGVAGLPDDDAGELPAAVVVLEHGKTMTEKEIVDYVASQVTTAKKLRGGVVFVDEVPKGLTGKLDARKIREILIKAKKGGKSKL
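Purified P. pyralis luciferase (10nM final) with 10uM D-luciferin and 10uM ATP (Km levels) in 50mM Tris acetate pH 7.5, 10mM Mg acetate, 0.01% Tween-20, 0.05% BSA; qHTS 6-point titration, ~60 µM downward; luminescence read.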
KinaseGlo FLuc: blocks Kinase-Glo luciferase, a counter-screen artifact | Potency, µM (doses to about 38.3 µM), for inactives: at the top dose activity change, negative = inhibition, hits mostly inhibitors | Kinase-Glo luciferase, ATP luminescence, 8 min | actives 0.28% (n = 200,000); also: % is scaled to controls: 0 for no effect and ±100 for the full control effect; nearly all actives have a fitted effect of over 60% in size
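Compound is pinned into ATP-containing buffer (10 uM ATP, imidazole pH 7.2, 7 mM MgCl2). Kinase-Glo luciferase reagent is then added. Light output is recorded following an 8-min room-temperature incubation.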
Rab9 prom act: activators of Rab9 promoter | actives 2.8% (n = 320,000) | Potency, µM (doses to about 9.22 µM), without a hit: at the highest dose activation, negative = inhibition, most hits filed as activators | Huh7 Rab9 promoter-luciferase reporter, luminescence, 24 h | AID 485297; also: % of control where 0% means no effect; nearly all actives have a fitted effect of over 60% in size
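Luciferase signal after 10 min detection reagent at ambient indicates Rab9 promoter upregulation; stably transfected Huh7 cells were treated 24 h with compound in DMSO at 37 °C, 5% CO2.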
ELG1 genotox: genotoxicity induction in ELG1-luciferase HEK293T cells. HEK293T ELG1-luciferase reporter, luminescence, 16 h. actives 1.3% (n = 330,000). Potency, µM (highest dose often 46 µM), for the others: at the top dose activity change, positive = activation, actives largely listed as activators; also: % of control where 0% means no effect; nearly all actives have a fitted effect of over 60% in size
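After overnight (16 hr) compound treatment at 37 °C, ELG1-luciferase HEK293T cells were lysed with ONE-Glo; luminescence quantified 30 min later at room temperature.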
* = called active by the depositor; ? = inconclusive; · = not tested or not shown; [ ] = another dose, or the depositor's remark. Rows were chosen to be rich in hits. Some 7.4% of all compounds tested hit in one or more screens of this group. Calls follow the shape of the dose curve; as a rule, active = well fitted curve in the direction sought with a large enough effect; inconclusive = small, poorly fitted or top-dose-only effect, or another doubt; inactive = no such curve, though single readings can be large; an effect the other way counts as inactive or inconclusive. Potency is read from the fitted curve at half-maximal effect.

SMILES	SMN2 splice enh	NPC1 promoter act	FLuc modulator	KinaseGlo FLuc	Rab9 prom act	ELG1 genotox
CCOC(=O)Cc1ccc(NC(=O)NCc2c(-n3cccc3)sc3c2CCCC3)cc1	·	·	-3%	·	·	·
Cc1ccc(-n2nnc3c(SCC(=O)NCc4ccco4)ncnc32)cc1	-7%	0%	13µM*	-3%	12%	1%
Cc1ccc(-n2ncc3c(NCCCn4ccnc4)ncnc32)cc1	·	·	12µM*	·	·	·
COC(=O)c1ccc(N=NN2CCCCCC2)cc1	13µM*	2.2µM*	6.7µM*	-1%	3.2µM*	?
COC(=O)c1ccc(-c2nc3ccccc3o2)cc1	?	3.5µM*	1.9µM*	-8%	0.63µM*	?
Nc1nc(CSc2ccccn2)nc(Nc2ccccc2)n1	11µM*	2.8µM*	9.5µM*	1%	1.4µM*	?
CC(C)(C)c1ccc(C(=O)NNC(=S)NC(=O)c2cccnc2)cc1	·	3%	19µM*	·	4%	-1%
C/C(=N\NC(=O)c1ccncc1)C12CC3CC(CC(C3)C1)C2	-3%	2%	-3%	-2%	0%	-1%
COc1ccc(OC)c(-c2csc(NC(=O)C3=COCCO3)n2)c1	·	1%	11µM*	·	0%	-4%
CC#CCN1c2ccccc2[C@]23C[C@@H](C(=O)OC)N(S(=O)(=O)c4c(C)noc4C)C2=NC(C(=O)OC)=C(C(=O)OC)[C@H]13	22%[9.22 µM]	·	·	1%[7.66 µM]	·	·
O=C(NCC1CCCCC1)c1nnc(C(=O)NCC2CCCCC2)c2c1[nH]c1ccccc12	-2%	·	·	2%	·	·
CCCCOC(=O)c1ccc(NC(C)=O)cc1	15%	19%	?	5%	1%	3%
N/C(=N\OC(=O)c1ccc(Br)o1)c1cccnc1	·	27%	?	-8%	?	22%
O=C(N/N=C/c1cccc(Oc2ccccc2)c1)c1cccc(Br)c1	-22%	4%	?	-15%	15%	-5%
CC1CSc2nc3sc4c(c3c(=O)n21)CCCC4 (stereo not given)	-14%	16%	?	7%	22%	7%
CCN(CC)CCOC(=O)c1ccc(NC(=O)c2nn(-c3ccc(C)cc3)c(=O)c3c2c2ccccc2n3C)cc1	-6%	·	0%	·	·	·
CCOc1ccc2nc(NC(=O)CSc3ccc(Cl)cc3)sc2c1	8%	2%	?	1%	2%	25%
C/C(=C\C(=O)c1ccc(C)cc1)Nc1ccc(N2CCOCC2)cc1	9%	0%	-1%	-2%	14%	0%
Cc1ccc(-c2nc3ccccn3c2NCc2ccc3c(c2)OCO3)cc1	?	?	12µM*	-13%	?	3%
O=C(Nc1cccc(F)c1)N1CC2(CCN(C(=O)c3cccc(F)c3)CC2)C1	10%	·	·	2%	·	·
C=CCC(C)(NCc1ccccc1)C(=O)OCC (stereo not given)	-1%	·	·	-7%	·	·
Cc1ccc(CNC(=O)c2cc(=O)c3cc(C)c(C)cc3o2)cc1	-3%	·	-2%	·	·	·
O=C1N/C(=C\c2ccccc2)c2ccccc21	?	-11%	?	-1%	-12%	?
Cc1cc([N+](=O)[O-])ccc1NC(=O)c1cc2ccccc2o1	·	?	?	·	2.5µM*	-4%
CCC(=O)Oc1ccc(C(=O)Nc2ccc3c(c2)OCO3)cc1	16µM*	2.2µM*	5.4µM*	?	4.5µM*	?
SMILES	SMN2 splice enh	NPC1 promoter act	FLuc modulator	KinaseGlo FLuc	Rab9 prom act	ELG1 genotox
C/C(=N\NC(=O)c1ccc(CSc2nncn2C)cc1)c1cccs1	13µM*	?	24µM*	-5%	3.5µM*	?
COc1cc(/C=C2\CCc3c2nc2ccccc2c3C(=O)O)cc(OC)c1OC	·	2µM*	0.85µM*	·	3.5µM*	23µM*
Cn1nnnc1SCC(=O)c1ccco1	-23%	1%	8%	-3%	0%	1%
COc1ccccc1CNC(=O)c1oc2ccc(S(=O)(=O)N3CCCCC3)cc2c1C	·	·	-1%	·	·	·
Cc1ccnc(N2C(=O)c3ccccc3C2Nc2cccc(C)c2C)c1 (stereo not given)	9%	-3%	3%	-2%	-4%	1%
Cn1c2ccccc2c2ncn(CCCN3CCOCC3)c(=O)c21	?	-4%	-1%	-2%	3%	15%
Cc1ccc(C(=O)Oc2cc(C)n(C)c(=O)c2)cc1	-15%	-7%	15µM*	-7%	-3%	-2%
CC(C)(CN)CN	-5%[9.22 µM]	·	·	-4%[7.66 µM]	·	·
COc1ccc(C(=O)Oc2ccc3c(c2)OCO3)cc1OC	4%	3%	24µM*	-3%	3%	11%
O=C(Nc1ccccc1)c1ccn[nH]1	13µM*	3.5µM*	11µM*	-20%	2.5µM*	?
O=C(Nc1ccccc1Cl)C1CCN(c2nc3ccccc3nc2C(F)(F)F)CC1	·	·	-9%	·	·	·
CC(=O)c1cc(F)c(N2CCN(C(=O)c3ccco3)CC2)cc1C	13%	10%	-18%	0%	8%	19%
CCCCCSc1nc2sc3c(c2c(=O)n1-c1ccc(OC)cc1)CCN(C(C)=O)C3	7%	·	-8%	·	·	·
Clc1cccc(Cl)c1CSc1nnc(-c2ccncc2)s1	·	22%	15µM*	·	14%	5%
O=C(Cc1cccs1)NC1CC(=O)N(c2ccccc2)C1 (stereo not given)	·	·	-1%	·	·	·
Cc1ccc(C(=O)Nc2nnc(CC(=O)N/N=C/c3ccncc3)s2)cc1	6%	-16%	?	1%	18%	3%
CCOC(=O)CNC(=O)CSc1nc(-c2ccc(C)cc2)ns1	2%	7%	12µM*	-3%	16%	1%
O=C(N/N=C1\C/C(=N\NC(=O)c2ccncc2)c2ccccc21)c1ccncc1	·	3%	4.8µM*	?	-25%	-3%
Cc1ccc(N/C=C2\CCCCC2=O)nc1	18%	4%	21µM*	-24%	?	?
c1ccn(-c2ccc(-c3ccn[nH]3)cc2)c1	?	?	11µM*	-4%	?	18%
CCOc1cccc2sc(NN)nc12	-18%	-2%	?	-17%	-3%	7%
CC1(C(=O)O)C=CCN1C(=O)c1ccccc1 (stereo not given)	-7%	-4%	4%	-2%	3%	-1%
O=C(CSc1nccc(=O)[nH]1)Nc1ccc2c(c1)OCCO2	·	2.2µM*	11µM*	·	2.2µM*	15µM*
CCC(=O)N1CCc2cc(S(=O)(=O)NCCC(=O)Nc3cc(C)ccc3OC)ccc21	1%	·	-9%	·	·	·
COCc1cc(C)nc(SCc2nc3ccccc3c(=O)[nH]2)c1C#N	·	-1%	-11%	1%	-2%	7%
CCOC(=O)C1=C(C)NC(C)=C(C(=O)OCC)C1C(=O)OCC(=O)N1CCc2ccccc21	-4%	4%	1%	4%	9%	18µM*
